Screening results (PubChem)
This is a sample that favours compounds with a hit; in the whole collection about 4.2% have one here.
TIM10 inh = growth inhibitors of isogenic TIM10 control yeast, primary screen, counter-screen for tim10-1 yeast inhibitor project, luminescence, uHTS | inhibition, % at 10 µM | S. cerevisiae TIM10 strain growth, BacTiter-Glo luminescence, 24 h | 1.4% of 330,000 active;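 active = inhibition of 40% or more at the single tested concentration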;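 note: wild-type TIM10 isogenic control strain grown at permissive 25 °C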
tim10-1 inh = growth inhibitors of tim10-1 mutant yeast, primary screen, luminescence, uHTS. inhibition, % at 20 µM. S. cerevisiae tim10-1 ts strain growth, BacTiter-Glo, 24 h. 2.2% of 330,000 active;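 active = inhibition of at least 40%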;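 note: mutant grown at 25 °C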
V-ATPase pHluor = regulators of yeast V-ATPase proton pumping, primary screen, pHLuorin cytosolic pH fluorescence; S. cerevisiae; response, % at 10 µM; 0.37% of 350,000 active; AID 504577, 2011; in the data active = response mostly above about 7.3%, no sharp cut-off; inactive = mostly below about 5.4%; note: actives read high
NALP1 inh = NALP1 inflammasome inhibitors in reconstituted yeast, colorimetric, S. cerevisiae, triplicate retest. S. cerevisiae NALP1/ASC/caspase-1 growth, X-gal OD620, 72 h. inhibition, % at 10 µM. 0.61% of 280,000 active; in the data active = inhibition mostly above about 24%, no sharp cut-off; inactive = mostly below about 32%
tim23-1 inh = growth inhibitors of tim23-1 mutant yeast, primary screen, luminescence, uHTS | S. cerevisiae tim23-1 growth, BacTiter-Glo luminescence, 24 h | inhibition, % at 20 µM | AID 463212, 2010 | 1.3% of 330,000 active;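 active = growth inhibition of the mutant yeast at or above 50%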;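 note: temperature-sensitive mutant grown at 25 °C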
NLRP3 yeast inh = NALP3 inflammasome inhibitors in reconstituted yeast, primary screen, luminescence, uHTS; Yeast reconstituted NLRP3/ASC/caspase-1, beta-gal luminescence, 24 h; inhibition, % at 10 µM; 0.39% of 330,000 active;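 active = inhibition of 50% or more; inactive = inhibition below 50%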
tim23-1 conf = tim23-1 mutant yeast growth inhibitors, confirmation, luminescence, single concentration; 83% of 4,400 active; AID 463218, 2010; inhibition, % at 20 µM; shares compounds with tim23-1 inh; S. cerevisiae tim23-1 growth, BacTiter-Glo luminescence, 24 h;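 active = inhibition above about 39% in either of two replicate wells at 20 µM, limit read from the data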;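 note: temperature-sensitive tim23-1 mutant grown at 25 °C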
A number is an active result; - = inactive; . = no result shown.

SMILES	TIM10 inh	tim10-1 inh	V-ATPase pHluor	NALP1 inh	tim23-1 inh	NLRP3 yeast inh	tim23-1 conf
CCOC(=O)c1ccc(NC(=O)/C=C/c2cccs2)cc1	-	-	-	-	61	-	52
CC(NCc1ccc2c(c1)OCO2)C(=O)NC1CCCCC1 (stereo not drawn)	-	-	-	-	-	-	.
COc1cccc(NC(=O)COC(=O)CC2CC3CCC2C3)c1 (stereo not drawn)	-	-	-	.	56	-	41
O=C(NN1CCCCCC1)c1ccccc1F	.	.	-	.	.	.	.
COC(=O)[C@H](CC(C)C)N1Cc2cc(OC)cc(OC)c2-c2ccccc2S1(=O)=O	-	-	-	.	50	.	-
CCc1cc2c3c(c1)C(C)CC(C)(C)N3C(=O)/C2=C1\SC(=O)NC1=O (stereo not drawn)	-	-	-	-	59	-	50
Cc1noc(/C=C/N(C)C)c1S(=O)(=O)N1CCCC(C(=O)Nc2ccc(F)cc2F)C1 (stereo not drawn)	-	-	-	-	-	-	.
COc1ccc(NC(=S)Nc2ccc(C)c(Cl)c2)cc1OC	-	-	-	-	-	-	.
CC1CC(NC(=O)c2c(O)nc3ccccn3c2=O)CC(C)(C)C1 (stereo not drawn)	.	.	-	.	.	.	.
CN(C)c1ccc(C2Nc3ccccc3C(=O)N2NS(C)(=O)=O)cc1 (stereo not drawn)	-	-	-	-	-	-	.
C/C(=N\N1CCN(c2ccccc2)CC1)c1ccc(O)cc1	-	-	-	-	-	-	.
CCOc1ccccc1C(=O)N1c2ccccc2Sc2ccccc21	-	-	-	-	51	-	42
O=C(N/N=C/c1ccc([N+](=O)[O-])s1)c1ccccc1Br	-	-	-	-	77	-	64
CCCCN1C[C@H](COC(=O)CCC)Oc2cccc(F)c2S1(=O)=O	.	.	-	.	.	.	.
O=C(CN(Cc1ccccc1)C(=O)CCl)c1cccc(Br)c1	-	-	-	.	57	-	45
C[n+]1c2n(c3ccccc31)N=C(c1ccc(-c3ccccc3)cc1)CS2	-	-	-	-	60	-	47
Cn1nc(C(F)(F)F)c(CO)c1Sc1ccc(F)cc1	-	-	-	-	-	-	.
Cc1ccc(-c2nc3ccc(Cl)cc3c(=O)n2O)cc1	-	-	-	-	63	-	55
CCOC(=O)CN1C(=O)C(=O)N(Cc2ccccc2F)C1=O	-	-	-	-	-	-	.
COc1ccc2nc(NC(=O)C3CCN(S(=O)(=O)c4cccs4)CC3)sc2c1	-	-	-	-	-	-	.
Cc1ccc(C(=O)Nc2ccc3c(c2)C(=O)N(C)C3=O)c(C)c1	-	-	.	-	-	-	.
COCCNC(=O)/C(C#N)=C/c1ccc(SC)cc1	-	-	-	-	-	-	.
O=C(/C=C/c1ccco1)Nc1scc(-c2ccccc2)c1C(=O)O	-	-	-	-	55	-	46
CC(c1ccccc1)n1c(-c2ccc(Cl)cc2)n[nH]c1=S (stereo not drawn)	-	-	-	-	55	-	-
c1ccc(Sc2ncccn2)nc1	-	-	-	-	-	-	.
SMILES	TIM10 inh	tim10-1 inh	V-ATPase pHluor	NALP1 inh	tim23-1 inh	NLRP3 yeast inh	tim23-1 conf
CCc1sc(C(=O)Nc2ccc3c(c2)OCO3)cc1C	-	-	-	.	55	-	46
CC[n+]1c(/C=C(\C)SC)sc2ccccc21	-	-	-	-	-	-	.
CC1CCN(S(=O)(=O)c2ccc(NC(=O)c3ccccc3F)cc2)CC1	-	-	-	-	52	-	45
CCc1oc2ccccc2c1C(=O)c1cc(Br)c(O)c(Br)c1	-	-	-	-	56	-	-
Cc1c(Cl)cccc1-c1ccc(CNCc2ccccn2)o1	-	-	-	-	-	-	.
CC(C)Cc1nc2oc3c(NCCCN4CCOCC4)ncnc3c2c2c1CCC2	-	-	-	-	-	-	.
COCCCN(C(=S)Nc1cc(Cl)cc(Cl)c1)C(C)c1ccncc1 (stereo not drawn)	-	-	-	68	50	-	47
Cc1ccc(NC(=O)c2ccc(OCc3c(C)noc3C)cc2)cc1C	-	-	-	.	59	-	56
O=C(O)c1cn(-c2ccc(N3CCCC3)c(F)c2)c2c(F)c(F)c(F)cc2c1=O	-	-	-	-	53	-	-
CN(C)c1ccc(N2C(=NC(=O)c3ccccc3)SC3CS(=O)(=O)CC32)cc1 (stereo not drawn)	-	-	-	-	-	-	.
CN(Cc1ccc(OC(F)F)cc1)C(=O)c1cccc(S(=O)(=O)N2CCN(Cc3ccccc3)CC2)c1	.	.	-	.	.	.	.
O=C(CN1CCN(C/C=C/c2ccccc2)CC1)NCc1ccccc1	-	-	-	-	-	-	.
O=C(CNC(=O)c1ccccc1F)N/N=C\C=C\c1ccccc1	-	-	-	-	-	-	.
CC(C)(C)[C@H]1C=C(C(=O)N2CCOCC2)O[C@@H](OCc2ccc(CO)cc2)C1	-	-	-	-	93	-	-
CCC(C)c1ccccc1NC(=O)C(C)OC(=O)CN1C(=O)NC(C)(C)C1=O (stereo not drawn)	-	-	-	.	-	-	.
COc1ccc(-c2cc(-c3ccc(C)cc3)n[nH]2)c(O)c1	-	-	-	-	54	-	-
Oc1ccc(-c2csc(Nc3ccccn3)n2)c(O)c1	-	-	-	-	72	-	54
Oc1c(Cl)cc(Cl)cc1C=Nc1ccc(Br)cc1	-	-	-	-	74	-	72
O=C(CNC(=O)c1cccs1)Nc1ccncc1	-	-	-	.	-	-	.
O=C(Nc1ccc(Cl)c(NC(=O)c2cccs2)c1)c1ccco1	-	-	-	-	55	-	48
O=C(Nc1ccc(Cl)cc1)Nc1ccccc1Sc1ncc([N+](=O)[O-])s1	-	-	-	.	54	-	72
Cc1ccc2nc(-c3ccc(NC(=S)NC4CC(C)(C)NC(C)(C)C4)cc3)sc2c1	-	-	-	-	70	-	67
O=C1/C(=C\c2cccs2)N=C(c2cccs2)N1Nc1ccccc1	-	-	-	-	66	-	41
Cc1sc2ncnc(SCC(=O)N3c4ccccc4Sc4ccc(Cl)cc43)c2c1C	-	-	-	-	-	-	.
